What all share (assay): DAPPL (digital affinity profiling via proximity ligation, sequencing); 10 mM Tris-HCl pH 7.5, 50 mM NaCl, 1 mM DTT, 4% glycerol, room temperature, 30 min; GST-TFs on glutathione beads, 16-mer random dsDNA library, 0.1% formaldehyde crosslink after washing; high values mean tight binding
One experiment has as its target T1, FLI1 (Homo sapiens, UniProt Q01543 1-452).
T1 sequence: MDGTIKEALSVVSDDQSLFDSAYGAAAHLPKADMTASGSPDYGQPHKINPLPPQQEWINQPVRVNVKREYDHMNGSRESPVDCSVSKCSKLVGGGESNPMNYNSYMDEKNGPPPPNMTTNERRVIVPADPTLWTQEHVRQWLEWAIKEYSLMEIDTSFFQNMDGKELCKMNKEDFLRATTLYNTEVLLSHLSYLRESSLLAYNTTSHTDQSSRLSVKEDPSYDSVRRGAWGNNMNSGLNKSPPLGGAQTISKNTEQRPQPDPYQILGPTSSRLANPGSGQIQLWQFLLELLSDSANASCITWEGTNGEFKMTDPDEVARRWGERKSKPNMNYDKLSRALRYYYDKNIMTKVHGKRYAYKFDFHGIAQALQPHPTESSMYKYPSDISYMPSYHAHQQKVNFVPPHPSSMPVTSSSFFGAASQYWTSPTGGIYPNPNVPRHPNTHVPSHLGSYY
The following applies: protein: recombinant; tags: N-terminal GST; dsDNA, one strand shown. Summed up:
(§1)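 Pools were built from human transcription factors expressed in yeast as GST fusions, captured on glutathione beads and DNA-barcoded, along with a tag-only sample. Incubation with 200 nmole of a 16-mer random double-stranded DNA library lasted 30 min at room temperature in Tris/NaCl/DTT/glycerol buffer, and was followed by washing, 0.1% formaldehyde crosslinking, proximity ligation, PCR amplification and Illumina NextSeq500 sequencing. Binding signal is the quotient of each hexamer's read frequency for a factor and its frequency for the tag-only sample.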

A further experiment deals with T2, ELK1 (Homo sapiens, UniProt P19419 1-428).
T2 sequence: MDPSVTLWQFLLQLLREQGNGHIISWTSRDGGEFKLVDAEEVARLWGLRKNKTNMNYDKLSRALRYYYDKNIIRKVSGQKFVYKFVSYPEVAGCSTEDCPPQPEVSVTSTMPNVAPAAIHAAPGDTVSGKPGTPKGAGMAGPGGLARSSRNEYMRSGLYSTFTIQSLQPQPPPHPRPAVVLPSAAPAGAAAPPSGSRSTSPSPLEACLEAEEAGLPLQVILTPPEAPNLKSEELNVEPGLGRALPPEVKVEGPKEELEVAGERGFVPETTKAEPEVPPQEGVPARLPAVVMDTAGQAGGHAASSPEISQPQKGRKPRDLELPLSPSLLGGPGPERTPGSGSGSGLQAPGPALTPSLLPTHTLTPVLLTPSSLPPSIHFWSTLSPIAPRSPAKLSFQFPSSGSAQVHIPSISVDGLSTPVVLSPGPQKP
The following applies: protein: recombinant; tags: N-terminal GST; dsDNA, one strand shown. The procedure, abridged:
as §1

The next experiment deals with T3, GABPA (Homo sapiens, UniProt Q06546 1-454).
T3 sequence: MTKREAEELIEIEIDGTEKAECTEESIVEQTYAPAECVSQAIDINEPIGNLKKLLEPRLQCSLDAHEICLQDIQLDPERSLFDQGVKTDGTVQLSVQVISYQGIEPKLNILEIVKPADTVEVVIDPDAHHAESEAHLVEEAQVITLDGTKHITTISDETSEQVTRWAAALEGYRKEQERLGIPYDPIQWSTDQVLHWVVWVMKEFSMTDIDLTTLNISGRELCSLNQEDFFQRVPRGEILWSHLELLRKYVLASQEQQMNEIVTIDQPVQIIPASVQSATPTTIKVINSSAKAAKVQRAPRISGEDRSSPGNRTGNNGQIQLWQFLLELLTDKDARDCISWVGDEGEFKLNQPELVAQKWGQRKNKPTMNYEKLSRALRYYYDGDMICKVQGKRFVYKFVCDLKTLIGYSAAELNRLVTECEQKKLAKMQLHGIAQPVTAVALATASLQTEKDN
The following applies: protein: recombinant; tags: N-terminal GST; dsDNA, one strand shown. Summed up:
as §1

The next experiment concerns the target T4, ERG (Homo sapiens, UniProt P11308 1-479).
T4 sequence: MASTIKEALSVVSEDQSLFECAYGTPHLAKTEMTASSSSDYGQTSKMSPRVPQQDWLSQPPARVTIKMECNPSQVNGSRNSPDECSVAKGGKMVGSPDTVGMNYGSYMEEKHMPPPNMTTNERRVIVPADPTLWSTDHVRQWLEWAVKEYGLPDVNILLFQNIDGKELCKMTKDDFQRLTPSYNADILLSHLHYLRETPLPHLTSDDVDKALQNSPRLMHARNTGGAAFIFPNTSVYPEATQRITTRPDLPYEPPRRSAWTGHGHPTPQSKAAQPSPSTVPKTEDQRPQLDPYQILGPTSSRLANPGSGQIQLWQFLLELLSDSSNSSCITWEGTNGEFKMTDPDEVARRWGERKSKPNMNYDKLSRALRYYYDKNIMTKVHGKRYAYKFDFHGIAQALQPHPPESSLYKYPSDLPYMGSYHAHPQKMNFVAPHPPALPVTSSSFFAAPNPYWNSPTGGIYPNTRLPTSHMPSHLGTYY
The following applies: protein: recombinant; tags: N-terminal GST; dsDNA, one strand shown. Summed up:
as §1

Another experiment addresses ELF1 (Homo sapiens, UniProt P32519 1-619). The following applies: protein: recombinant; tags: N-terminal GST; dsDNA, one strand shown. The procedure, abridged:
as §1

Another experiment concerns the target T5, EHF (Homo sapiens, UniProt Q9NZC4 1-300).
T5 sequence: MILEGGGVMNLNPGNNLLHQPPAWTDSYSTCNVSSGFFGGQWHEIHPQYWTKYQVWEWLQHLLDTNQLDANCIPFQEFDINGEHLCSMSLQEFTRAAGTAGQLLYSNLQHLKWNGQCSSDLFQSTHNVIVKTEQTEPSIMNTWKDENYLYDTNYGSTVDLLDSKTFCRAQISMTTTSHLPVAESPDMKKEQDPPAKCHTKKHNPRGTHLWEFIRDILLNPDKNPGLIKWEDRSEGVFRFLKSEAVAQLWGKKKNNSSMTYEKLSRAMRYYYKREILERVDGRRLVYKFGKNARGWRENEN
The following applies: protein: recombinant; tags: N-terminal GST; dsDNA, one strand shown. Summed up: as §1

Another experiment has as its target SPI1 (Homo sapiens, UniProt P17947 1-270). The following applies: protein: recombinant; tags: N-terminal GST; dsDNA, one strand shown. Summed up: as §1
In another experiment the target is SPIB (Homo sapiens, UniProt Q01892 1-262). The following applies: protein: recombinant; tags: N-terminal GST; dsDNA, one strand shown. The procedure, abridged: as §1
For the next experiment, the target named is T6, ELK3 (Homo sapiens, UniProt P41970 1-407).
T6 sequence: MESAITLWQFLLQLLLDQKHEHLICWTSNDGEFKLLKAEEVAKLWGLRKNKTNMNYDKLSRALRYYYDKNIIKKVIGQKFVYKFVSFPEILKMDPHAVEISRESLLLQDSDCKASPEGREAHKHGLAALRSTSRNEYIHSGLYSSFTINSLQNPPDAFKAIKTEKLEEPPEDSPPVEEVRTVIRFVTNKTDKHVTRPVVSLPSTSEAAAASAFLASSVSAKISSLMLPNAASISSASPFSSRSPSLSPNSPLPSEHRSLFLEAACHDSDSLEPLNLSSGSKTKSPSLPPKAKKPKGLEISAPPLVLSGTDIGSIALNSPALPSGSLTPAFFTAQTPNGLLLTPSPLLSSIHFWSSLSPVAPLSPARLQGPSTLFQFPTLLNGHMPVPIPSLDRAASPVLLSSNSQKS
The following applies: protein: recombinant; tags: N-terminal GST; dsDNA, one strand shown. The procedure, abridged: as §1

For another experiment, the target named is T7, FEV (Homo sapiens, UniProt Q99581 1-238).
T7 sequence: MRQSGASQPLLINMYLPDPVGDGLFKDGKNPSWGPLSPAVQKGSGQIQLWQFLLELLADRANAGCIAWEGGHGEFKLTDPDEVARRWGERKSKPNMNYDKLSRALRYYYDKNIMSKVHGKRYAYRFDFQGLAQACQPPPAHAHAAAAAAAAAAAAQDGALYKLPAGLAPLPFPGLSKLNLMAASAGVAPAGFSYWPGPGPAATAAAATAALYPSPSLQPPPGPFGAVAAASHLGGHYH
The following applies: protein: recombinant; tags: N-terminal GST; dsDNA, one strand shown. The procedure, abridged:
as §1

In a further experiment the target is ETV5 (Homo sapiens, UniProt P41161 1-510). The following applies: protein: recombinant; tags: N-terminal GST; dsDNA, one strand shown. The procedure, abridged: as §1
For the next experiment, the target named is HSF1 (Homo sapiens, UniProt Q00613 1-529). The following applies: protein: recombinant; tags: N-terminal GST; chain copies: 3; dsDNA, one strand shown. The procedure, abridged:
as §1

In another experiment the target is T8, SPIC (Homo sapiens, UniProt Q8N5J4 1-248).
T8 sequence: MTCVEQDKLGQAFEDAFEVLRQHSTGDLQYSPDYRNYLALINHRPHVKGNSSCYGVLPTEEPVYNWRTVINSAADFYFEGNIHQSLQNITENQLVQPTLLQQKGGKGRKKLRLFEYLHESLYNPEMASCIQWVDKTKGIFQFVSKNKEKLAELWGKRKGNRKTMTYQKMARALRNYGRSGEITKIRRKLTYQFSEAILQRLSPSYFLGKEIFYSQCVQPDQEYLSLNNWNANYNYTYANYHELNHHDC
The following applies: protein: recombinant; tags: N-terminal GST; dsDNA, one strand shown. The procedure, abridged:
as §1

A further experiment has as its target ELF4 (Homo sapiens, UniProt Q99607 1-663). The following applies: protein: recombinant; tags: N-terminal GST; dsDNA, one strand shown. The procedure, abridged: as §1
For another experiment, the target named is T9, ELK4 (Homo sapiens, UniProt P28324-2 1-405).
T9 sequence: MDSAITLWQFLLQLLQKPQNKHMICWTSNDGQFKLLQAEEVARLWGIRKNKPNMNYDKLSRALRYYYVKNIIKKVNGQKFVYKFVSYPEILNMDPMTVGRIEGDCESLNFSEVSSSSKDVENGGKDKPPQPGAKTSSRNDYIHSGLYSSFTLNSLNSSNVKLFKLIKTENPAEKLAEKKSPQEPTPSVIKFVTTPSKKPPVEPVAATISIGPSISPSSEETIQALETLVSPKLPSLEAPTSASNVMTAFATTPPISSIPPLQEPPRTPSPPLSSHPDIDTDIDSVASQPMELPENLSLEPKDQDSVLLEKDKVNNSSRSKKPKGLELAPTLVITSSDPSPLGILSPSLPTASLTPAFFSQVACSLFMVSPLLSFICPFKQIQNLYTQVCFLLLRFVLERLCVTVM
The following applies: protein: recombinant; tags: N-terminal GST; dsDNA, one strand shown. The procedure, abridged:
as §1

The next experiment addresses T10, ETV2 (Homo sapiens, UniProt O00321 1-342).
T10 sequence: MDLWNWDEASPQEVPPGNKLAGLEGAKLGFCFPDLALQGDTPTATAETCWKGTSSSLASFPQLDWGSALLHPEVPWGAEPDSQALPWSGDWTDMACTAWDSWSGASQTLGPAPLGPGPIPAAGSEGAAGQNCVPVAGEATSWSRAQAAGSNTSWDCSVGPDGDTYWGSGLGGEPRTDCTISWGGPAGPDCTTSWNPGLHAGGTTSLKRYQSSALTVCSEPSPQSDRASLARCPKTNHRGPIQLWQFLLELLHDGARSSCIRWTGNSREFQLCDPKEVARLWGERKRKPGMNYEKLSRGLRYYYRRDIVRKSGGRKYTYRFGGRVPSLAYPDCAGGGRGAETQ
The following applies: protein: recombinant; tags: N-terminal GST; dsDNA, one strand shown. Summed up:
as §1

The target of a further experiment is T11, ELF3 (Homo sapiens, UniProt P78545 1-371).
T11 sequence: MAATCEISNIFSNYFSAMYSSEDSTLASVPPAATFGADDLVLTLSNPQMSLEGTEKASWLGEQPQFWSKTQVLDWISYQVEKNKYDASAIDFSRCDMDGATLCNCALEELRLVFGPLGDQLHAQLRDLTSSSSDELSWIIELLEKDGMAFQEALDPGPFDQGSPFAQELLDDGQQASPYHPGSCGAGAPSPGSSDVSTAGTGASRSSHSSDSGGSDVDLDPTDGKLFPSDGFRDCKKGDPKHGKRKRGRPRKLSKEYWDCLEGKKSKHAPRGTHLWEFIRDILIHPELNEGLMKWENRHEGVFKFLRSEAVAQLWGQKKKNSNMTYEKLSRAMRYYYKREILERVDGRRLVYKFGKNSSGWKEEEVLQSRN
The following applies: protein: recombinant; tags: N-terminal GST; dsDNA, one strand shown. Summed up:
as §1

The target in another experiment is CRX (Homo sapiens, UniProt O43186 1-299). The following applies: protein: recombinant; tags: N-terminal GST; dsDNA, one strand shown. The procedure, abridged:
as §1

A further experiment concerns the target ETV1 (Homo sapiens, UniProt P50549 1-477). The following applies: protein: recombinant; tags: N-terminal GST; dsDNA, one strand shown. Summed up: as §1

This is an account of results in PMC7862700, “An all-to-all approach to the identification of sequence-specific readers for epigenetic DNA modifications on cytosine”.

Chain of ETV5 (P41161 whole entry): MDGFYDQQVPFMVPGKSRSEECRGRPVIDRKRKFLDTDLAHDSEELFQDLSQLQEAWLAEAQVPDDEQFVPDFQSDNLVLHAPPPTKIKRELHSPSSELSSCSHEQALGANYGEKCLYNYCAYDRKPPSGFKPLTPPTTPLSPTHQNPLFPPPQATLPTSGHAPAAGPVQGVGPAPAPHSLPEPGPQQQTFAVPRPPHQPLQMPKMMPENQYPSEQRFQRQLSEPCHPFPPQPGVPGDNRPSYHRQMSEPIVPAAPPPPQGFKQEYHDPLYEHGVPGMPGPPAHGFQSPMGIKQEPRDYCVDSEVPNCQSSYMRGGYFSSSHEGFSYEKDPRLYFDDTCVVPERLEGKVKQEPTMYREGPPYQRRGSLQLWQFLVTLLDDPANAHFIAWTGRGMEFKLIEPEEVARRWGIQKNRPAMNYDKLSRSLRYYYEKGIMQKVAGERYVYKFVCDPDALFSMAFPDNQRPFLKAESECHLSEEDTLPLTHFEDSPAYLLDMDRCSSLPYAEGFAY
Chain of ELF1 (P32519 whole entry): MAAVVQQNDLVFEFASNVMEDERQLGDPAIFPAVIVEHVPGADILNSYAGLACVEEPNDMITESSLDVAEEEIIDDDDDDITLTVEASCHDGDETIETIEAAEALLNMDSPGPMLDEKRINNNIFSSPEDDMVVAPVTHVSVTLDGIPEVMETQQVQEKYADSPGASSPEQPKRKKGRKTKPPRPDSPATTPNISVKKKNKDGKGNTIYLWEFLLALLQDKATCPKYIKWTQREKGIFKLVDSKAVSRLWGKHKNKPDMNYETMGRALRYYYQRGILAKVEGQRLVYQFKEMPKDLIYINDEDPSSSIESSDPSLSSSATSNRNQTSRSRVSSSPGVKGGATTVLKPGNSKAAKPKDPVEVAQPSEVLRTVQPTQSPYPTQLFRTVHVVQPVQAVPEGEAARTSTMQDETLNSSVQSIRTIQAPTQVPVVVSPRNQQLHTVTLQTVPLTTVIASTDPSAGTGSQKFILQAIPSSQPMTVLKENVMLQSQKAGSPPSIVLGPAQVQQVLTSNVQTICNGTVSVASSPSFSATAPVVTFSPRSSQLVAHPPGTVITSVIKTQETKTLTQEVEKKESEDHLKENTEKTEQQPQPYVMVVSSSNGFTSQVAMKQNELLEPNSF
Chain of HSF1 (Q00613 whole entry): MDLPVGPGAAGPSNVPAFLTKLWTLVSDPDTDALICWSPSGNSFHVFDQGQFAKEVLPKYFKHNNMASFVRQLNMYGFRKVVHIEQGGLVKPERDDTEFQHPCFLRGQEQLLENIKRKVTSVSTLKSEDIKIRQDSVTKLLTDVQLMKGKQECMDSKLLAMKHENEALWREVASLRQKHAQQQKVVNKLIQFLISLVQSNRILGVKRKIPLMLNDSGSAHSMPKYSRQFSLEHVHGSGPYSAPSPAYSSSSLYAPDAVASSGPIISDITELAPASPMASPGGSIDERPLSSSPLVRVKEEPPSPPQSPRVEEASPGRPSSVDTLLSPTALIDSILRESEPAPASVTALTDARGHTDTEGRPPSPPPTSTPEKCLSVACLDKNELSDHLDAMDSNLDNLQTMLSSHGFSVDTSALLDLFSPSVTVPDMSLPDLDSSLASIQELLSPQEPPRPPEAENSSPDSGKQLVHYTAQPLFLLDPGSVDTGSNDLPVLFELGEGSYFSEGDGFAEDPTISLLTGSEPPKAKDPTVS
Chain of SPIB (Q01892 whole entry): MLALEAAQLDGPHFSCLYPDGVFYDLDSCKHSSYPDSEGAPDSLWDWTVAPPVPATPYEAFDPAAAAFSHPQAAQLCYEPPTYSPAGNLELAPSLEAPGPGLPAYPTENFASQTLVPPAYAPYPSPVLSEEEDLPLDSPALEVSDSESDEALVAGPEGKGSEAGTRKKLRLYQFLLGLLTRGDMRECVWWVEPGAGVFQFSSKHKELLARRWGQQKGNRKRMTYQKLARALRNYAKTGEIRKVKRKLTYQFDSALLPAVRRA
Chain of ETV1 (P50549 whole entry): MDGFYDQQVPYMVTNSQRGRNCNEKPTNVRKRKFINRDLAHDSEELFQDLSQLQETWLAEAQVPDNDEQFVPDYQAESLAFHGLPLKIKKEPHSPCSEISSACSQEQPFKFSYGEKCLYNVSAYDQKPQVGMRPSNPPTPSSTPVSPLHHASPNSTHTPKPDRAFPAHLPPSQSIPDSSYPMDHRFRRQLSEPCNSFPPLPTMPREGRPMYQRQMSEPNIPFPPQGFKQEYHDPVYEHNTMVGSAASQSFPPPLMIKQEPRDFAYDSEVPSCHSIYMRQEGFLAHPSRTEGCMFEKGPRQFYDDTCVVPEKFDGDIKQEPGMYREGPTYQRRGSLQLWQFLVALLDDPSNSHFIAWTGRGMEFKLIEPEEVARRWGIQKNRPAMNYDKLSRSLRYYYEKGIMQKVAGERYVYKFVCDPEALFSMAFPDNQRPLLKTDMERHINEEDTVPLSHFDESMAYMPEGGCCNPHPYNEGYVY
Chain of CRX (O43186 whole entry): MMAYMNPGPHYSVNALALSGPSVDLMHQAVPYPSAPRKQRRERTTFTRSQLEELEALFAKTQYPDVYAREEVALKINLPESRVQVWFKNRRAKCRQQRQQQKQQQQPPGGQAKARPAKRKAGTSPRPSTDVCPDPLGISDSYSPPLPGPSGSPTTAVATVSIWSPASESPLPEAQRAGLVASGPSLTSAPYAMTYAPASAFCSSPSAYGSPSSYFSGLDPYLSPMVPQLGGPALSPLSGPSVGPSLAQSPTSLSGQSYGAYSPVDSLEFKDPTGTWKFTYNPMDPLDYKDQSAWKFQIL
Chain of ELF4 (Q99607 whole entry): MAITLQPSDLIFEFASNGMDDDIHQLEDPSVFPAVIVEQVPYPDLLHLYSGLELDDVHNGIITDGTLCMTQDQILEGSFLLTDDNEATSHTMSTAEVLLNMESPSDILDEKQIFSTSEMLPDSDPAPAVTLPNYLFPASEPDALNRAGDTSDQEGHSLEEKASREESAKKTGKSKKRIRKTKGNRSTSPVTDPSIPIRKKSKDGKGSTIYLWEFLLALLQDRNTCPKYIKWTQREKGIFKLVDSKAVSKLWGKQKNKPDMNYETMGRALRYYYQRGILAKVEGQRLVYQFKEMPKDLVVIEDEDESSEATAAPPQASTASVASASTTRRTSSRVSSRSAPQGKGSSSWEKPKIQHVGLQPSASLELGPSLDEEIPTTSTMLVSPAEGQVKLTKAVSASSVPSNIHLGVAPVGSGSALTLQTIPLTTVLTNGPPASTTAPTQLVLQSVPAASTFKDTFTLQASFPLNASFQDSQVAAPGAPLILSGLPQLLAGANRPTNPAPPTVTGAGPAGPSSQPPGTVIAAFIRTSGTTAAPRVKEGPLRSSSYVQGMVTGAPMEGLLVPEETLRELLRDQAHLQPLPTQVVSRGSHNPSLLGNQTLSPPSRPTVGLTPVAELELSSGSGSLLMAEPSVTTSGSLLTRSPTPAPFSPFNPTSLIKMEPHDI

On to AGAAAT, for which the binding signal with FLI1 was 1.05 fold enrichment (6-mer frequency, TF over GST control); in the experiment with ELK1, 1.13 fold enrichment (6-mer frequency, TF over GST control); in the experiment with GABPA it was 1.17 fold enrichment (6-mer frequency, TF over GST control); with ERG it was 1.1 fold enrichment (6-mer frequency, TF over GST control); in the experiment with ELF1, 1.15 fold enrichment (6-mer frequency, TF over GST control); with EHF, 1.16 fold enrichment (6-mer frequency, TF over GST control). Moreover, the binding signal in the experiment with SPI1 was 1.16 fold enrichment (6-mer frequency, TF over GST control); in the experiment with SPIB, 1.11 fold enrichment (6-mer frequency, TF over GST control); in the experiment with ELK3, 1.2 fold enrichment (6-mer frequency, TF over GST control); with FEV it was 1.12 fold enrichment (6-mer frequency, TF over GST control); in the experiment with ETV5 it was 1.17 fold enrichment (6-mer frequency, TF over GST control); with HSF1 it was 2.04 fold enrichment (6-mer frequency, TF over GST control). For the same sequence, the binding signal with SPIC is 1.22 fold enrichment (6-mer frequency, TF over GST control); with ELF4, 1.15 fold enrichment (6-mer frequency, TF over GST control); with ELK4, 1.03 fold enrichment (6-mer frequency, TF over GST control); with ETV2, 1.19 fold enrichment (6-mer frequency, TF over GST control); with ELF3, 1.2 fold enrichment (6-mer frequency, TF over GST control); with CRX, 1.35 fold enrichment (6-mer frequency, TF over GST control). Further, the binding signal with ETV1 is 1.13 fold enrichment (6-mer frequency, TF over GST control).
